Bioassay records as filed in PubChem.
Shiga inhibitor = A qHTS for Small Molecule Inhibitors of Shiga Toxin; Vero cells, Shiga toxin protein synthesis inhibition reporter; inhibition, % at 38.7 µM; 9.2% of 290,000 active; in the data active = inhibition mostly above about 28%, no sharp cut-off; inactive = mostly below about 43%; also: 0% is about no effect
Lassa entry inh = qHTS for Inhibitors of binding or entry into cells for Lassa Virus; AID 540256, 2011; 1.2% of 300,000 active; Potency, µM (top dose mostly 37.9 µM), without a hit: top-dose activity change, negative = inhibition, hits mostly inhibitors; Lassa virus pseudotype entry inhibition, cell reporter; calls by dose curve; tested in HEK293 cells; also: potency is read from the fitted curve at half-maximal effect; % is scaled to controls: 0 for no effect and ±100 for the full control effect; nearly all actives have a fitted effect of over 50% in size
Marburg entry inh = qHTS for inhibitors of binding or entry into cells for Marburg Virus; Marburg virus pseudotyped entry inhibition, cell reporter; Potency, µM (titrated, usually from 37.8 µM), inactives show at the highest dose activity change, negative = inhibition, actives largely listed as inhibitors; 1.8% of 300,000 active; AID 540276, 2011; calls by dose curve; tested in HEK293 cells; also: potency is read from the fitted curve at half-maximal effect; % is scaled to controls: 0 for no effect and ±100 for the full control effect
CHX counter = Cycloheximide Counterscreen for Small Molecule Inhibitors of Shiga Toxin | 12% of 300,000 active | cell reporter, cycloheximide protein synthesis inhibition counterscreen | max response, %; in the data active = max response mostly above about 13%, no sharp cut-off; inactive = mostly below about 14%; also: read at 38.3 µM for the half of the compounds with a filed dose; 0% is about no effect
Pf growth 48h = Primary qHTS for delayed death inhibitors of the malarial parasite plastid, 48 hour incubation; P. falciparum luciferase growth in erythrocytes, 48 h; Potency, µM (highest dose often 28.7 µM), inactives show at the highest dose activity change, negative = inhibition, hits mostly inhibitors; 5.9% of 310,000 active; AID 504832, 2011; also: potency is read from the fitted curve at half-maximal effect; % is scaled to controls: 0 for no effect and ±100 for the full control effect
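Cell-based growth assay: transgenic P. falciparum expressing firefly luciferase, cultured in red cells within RPMI 1640 containing 0.5% w/v Albumax, 24 mM bicarbonate and gentamycin. A drop in luciferase activity indicates inhibition.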
Pf growth 96h = Primary qHTS for delayed death inhibitors of the malarial parasite plastid, 96 hour incubation. 6.9% of 320,000 active. AID 504834, 2011. Potency, µM (titrated, usually from 28.7 µM), inactives show at the top dose activity change, negative = inhibition, actives largely listed as inhibitors. P. falciparum luciferase reporter growth, 96 h; also: potency is read from the fitted curve at half-maximal effect; % is scaled to controls: 0 for no effect and ±100 for the full control effect
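Erythrocytes infected with luciferase-expressing P. falciparum were dispensed at 2% hematocrit and 0.05% parasitemia (final), then incubated with compounds 96 hours at 37 C in 5% CO2. Luminescence after detection reagent addition reported growth.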
* hit, by the source's call; i = inactive; ? = inconclusive; . = no result given; + = active, no number; [ ] = another dose, or the depositor's remark. Only some compounds are listed: those with a hit (about 19% of all), similar ones and a draw of the others. Unless noted, calls follow the shape of the dose curve; as a rule, active = well fitted inhibition curve with a large enough effect; inconclusive = small, poorly fitted or top-dose-only effect, or another doubt; inactive = no such curve, though single readings can be large or run the other way.

SMILES | Shiga inhibitor | Lassa entry inh | Marburg entry inh | CHX counter | Pf growth 48h | Pf growth 96h
COC(=O)C1CSC(C(=O)OC)N1C(=O)Nc1ccccc1 (stereo not given) | -4.2 | 19.2% | ? | -2.9 | 29.3% | 41.0%
O=C(Nc1ccccc1N1CCOCC1)c1ccc(S(=O)(=O)NCc2ccco2)cc1 | 56.0 | -0.7% | -8.5% | -2.8 | 16.4% | 64.6%
O=C(c1ccccc1Br)N(Cc1ccccc1)c1ccccc1 | 4.5 | ? | ? | -4.3 | ? | -5.0%
CC(=O)N1CCN(C2=NC(=O)/C(=C/c3ccc(OS(=O)(=O)c4ccccc4)cc3)S2)CC1 | -4.5 | . | . | -3.7 | ? | ?
Cc1cccc(N(Cc2cc3cc(C)ccc3[nH]c2=O)C(=O)c2cccs2)c1 | 2.2 | . | . | -3.7 | 13.1µM* | 7.38µM*
Cc1cc(OCc2nn[nH]n2)c2c(C)c(CC(=O)O)c(=O)oc2c1 | -4.1 | ? | -0.1% | -2.2 | . | 17.1%
COc1ccccc1N1CCN(C(=O)CSc2ccc3c(C)cc(C)nc3n2)CC1 | -11.5 | ? | ? | 5.8 | 10.4µM* | 47.6%
CC1=C(C#N)C(c2cccnc2)C2=C(CC(c3ccc(Cl)cc3)CC2=O)N1 (stereo not given) | -10.6 | -7.1% | 0.1% | -7.0 | . | 6.57µM*
O=C(C1=C[C@H](C2CCCCC2)C[C@H](OCc2ccc(CO)cc2)O1)N1CCN(Cc2ccccc2)CC1 | -3.1 | . | . | -1.7 | 5.22µM* | 11.7µM*
O=C(C1CC1)N1CCc2cc(Br)cc(S(=O)(=O)N3CCOCC3)c21 | 11.8 | -28.3% | ? | -1.3 | 5.22µM* | 37.2%
Cc1ccc(N(CC(=O)Nc2cc(C)ccc2C)S(=O)(=O)c2c(C)noc2C)cc1 | . | -6.1%[46.1 µM] | -14.0%[46.1 µM] | . | . | .
O=c1c2ccccc2nc2n1CCN2Cc1ccc(Cl)cc1 | 37.6 | -17.9% | ? | 32.8* | 2.08µM* | 2.33µM*
COc1ccc(-n2nc(C(=O)NCc3ccco3)c3ccccc3c2=O)cc1 | 2.2 | 2.2% | ? | -1.1 | . | 3.29µM*
COc1ccc(OCC(=O)N/N=C(\C)c2ccc(-n3ccnc3)cc2)cc1 | 42.7 | -20.8% | 3.5% | 14.6 | 11.2% | -23.4%
C/C(=N\Nc1ccc([N+](=O)[O-])cc1)c1ccc(-n2nncc2C)cc1 | -13.9 | ? | ? | -2.3 | 3.6% | 3.9%
CC(=O)c1cccc(NC(=O)CN2C(=O)c3ccccc3C2=O)c1 | -10.4 | 23.4%[46.1 µM] | -1.0%[46.1 µM] | -1.7 | 27.3% | -20.1%
CC(C)COc1ccc(C(=O)OCCN2CCOCC2)cc1 | 36.3* | -1.8% | ? | 25.0* | 21.9% | .
CCOc1ccccc1NS(=O)(=O)c1cccs1 | 1.0 | 10.7% | -8.2% | -2.9 | 9.9% | .
c1ccc(CN=C2NN=C(c3cc4ccccc4o3)CS2)cc1 | 43.9* | ? | ? | 25.9* | ? | ?
Cc1ccc(CNc2oc(-c3ccco3)nc2C#N)cc1 | 14.6 | -6.9% | 15.5% | 9.7 | -16.1% | -0.4%
CC(C)NC(=O)c1ccccc1-c1ccccc1 | 1.9 | 2.2% | -1.9% | -2.6 | . | -22.4%
CCC(C)NC(=O)[C@H](CSCc1ccccc1)N1Cc2ccccc2C1=O (stereo not given in full) | -13.9 | -11.7% | -9.4% | -2.7 | -6.9% | 10.4µM*
Cc1ccc(S(=O)(=O)N2CCCCC2)cc1NC(=S)NC(=O)c1ccco1 | 16.4 | . | . | 8.0 | ? | 4.15µM*
CCOC(=O)C1CCN(S(=O)(=O)c2ccc(Cl)cc2)CC1 | -6.1 | -20.9%[46.1 µM] | 6.1%[46.1 µM] | -1.6 | 38.3%[0.00184 µM] | 4.4%
CC(C)C(=O)N1CCN(c2ccccc2NC(=O)c2ccc([N+](=O)[O-])o2)CC1 | 49.7* | -23.7%[46.1 µM] | -26.1%[46.1 µM] | 26.7* | 0.0% | 18.5%
SMILES | Shiga inhibitor | Lassa entry inh | Marburg entry inh | CHX counter | Pf growth 48h | Pf growth 96h
CCCCCn1c(NC2CCCCC2)nc2c1c(=O)[nH]c(=O)n2C | -3.8 | . | . | -2.7 | ? | ?
Cc1cncn1CCc1nc2c3ccccc3nc(SCC(=O)Nc3cccc(Cl)c3)n2n1 | -13.7 | ? | 6.51µM* | 2.6 | ? | 0.7%
Cc1ccn2c(c1)nc(=S)n2C(=O)c1ccccc1 | 121.1* | ? | ? | 114.2* | i | 433.4%
OC(c1cccnc1)c1cccs1 (stereo not given) | -8.2 | -6.5% | 0.7% | -2.3 | 11.4% | .
COc1ccc(Cc2nnc3n2N=C(c2cc4ccccc4o2)CS3)cc1OC | . | -9.5% | -3.7% | . | . | .
C/C(=N\NC(=O)c1cccnc1)c1ccc(OC2OCCOC2Oc2ccc(/C(C)=N/NC(=O)c3cccnc3)cc2)cc1 (stereo not given) | 53.7* | -0.9% | 9.5%[14.2 µM] | 16.3* | -25.5% | 12.0%
CC1=CC(c2ccccc2)n2nc(NC(=O)CCCC(=O)O)nc2N1 (stereo not given) | -4.2 | 3.9% | 4.1% | -4.3 | 16.1% | 29.3%
CCOC(=O)C1=C(C)N2C(=C(C#N)[C@@H]1c1ccc(C(=O)OC)cc1)SC[C@@]2(O)C(C)(C)C | -3.7 | -17.4% | ? | 9.8 | 13.1µM* | .
O=C(N/N=C/c1ccccn1)c1ccc(Br)cc1 | 121.9* | ? | ? | 66.9* | ? | ?
CCn1c(-c2cc(-c3ccc(C)cc3)nc3ccccc23)n[nH]c1=S | 21.5 | -18.5%[46.1 µM] | ? | 16.5* | ? | 16.5µM*
CN(C(=O)c1ccccn1)c1nnc(-c2cnccn2)s1 | 90.8 | ? | -23.9% | 39.9* | 22.3% | .
COC(C[C@@H]1O[C@H]1[C@@H](O)[C@@H](C)OCc1ccccc1)OC | 15.7 | . | . | -4.0 | 56.2% | 74.1%
CCOc1cc(/C=N/NC(=O)COc2ccccc2C)ccc1OC(=O)c1cccs1 | -4.5 | ? | -1.5% | -0.6 | -4.4% | 36.0%
CC(CN1C(C)CCCC1C)OC(=O)c1ccc(Cl)cc1Cl (stereo not given) | -11.8 | -0.5% | -4.2%[46.1 µM] | 7.7 | 13.1% | 5.8%
O=C(N/N=C/c1ccco1)c1cccc(N2CCCC2=O)c1 | + | 16.4% | -1.8% | 29.1* | 85.0% | 61.6%
O=C(N/N=C/c1cc2c(cc1Cl)OCO2)c1ccccn1 | . | ? | -7.6% | . | . | .
CCn1c(CNC(=O)c2cccnc2)cc2ccccc21 | -7.3 | . | . | -0.7 | 0.0% | 1.0%
CN(C)C(=O)c1ccc(NC(=O)c2cccc(S(=O)(=O)N3CCCCCC3)c2)cc1 | . | . | . | . | ? | 5.22µM*
COc1cccc(C(=O)OCC(=O)Nc2ccccc2N2CCOCC2)c1 | 6.6 | 7.0% | -22.0% | 1.1 | 15.7% | ?
C=CCN1C(=O)c2ccc(C(=O)N3CCC(C(N)=O)CC3)cc2C1=O | -5.7 | . | . | -3.2 | 8.5% | 6.4%
COc1ccc(NC(=S)Nc2ccc(OC)cc2OC)c(OC)c1 | -5.9 | 7.5% | ? | 0.8 | 1.9% | 7.2%
COc1cccc(NC(=O)NCCCCc2ccccc2)c1 | 23.8 | . | . | 30.7* | 6.2% | ?
O=C(CS(=O)(=O)c1ccccc1)c1cc2ccccc2oc1=O | 63.4* | . | . | 32.0* | 19.8% | 56.4%
O=C(O)c1ccc2c(c1)C(=O)N(N1C(=O)c3ccccc3C1=O)C2=O | -5.4 | 4.0% | 6.5% | 9.8 | 14.3% | 9.28µM*
COc1ccccc1NS(=O)(=O)c1cc(N2Cc3ccccc3C2=N)ccc1N1CCOCC1 | -16.4 | ? | 7.08µM* | -1.7 | -27.9% | ?
CCCN(CCC)CC(=O)N1CC(=O)Nc2ccccc21 | -2.7 | . | . | -3.4 | 10.7% | -9.3%
